# Results taken from PubChem BioAssay (NCATS).
# Where “and” joins values, the source holds several entries; their conditions need not be identical. Equal values may be shown once. Records with an inconclusive call do not appear. A number with no mark means an inactive call. Calls come from the whole dose curve.
# Test: qHTS Assay for Lipid Storage Modulators (AID 1519)
# Settings: Drosophila S3 cells, BODIPY lipid droplet/cell ratio, laser cytometry; at 25.7 µM (top of the series); cells loaded with oleic acid
# Summary of the method: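 Cells seeded at 5,000 per well were treated with compounds over a concentration series and loaded with oleic acid (400 uM, as added). Lipid droplet fluorescence (488 nm excitation, 500-530 nm channel) was read by laser-scanning cytometry and normalized to 20 uM Triacsin C.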
# % is set by controls: 0 for no effect and ±100 for the full control effect.
row,Compound,"activity change, negative = inhibition"
1,CCN(CC)CCNc1ccc(CO)c2sc3ccccc3c(=O)c12,-5.73%
2,C[N+]1(C)CCC(=C(c2ccccc2)c2ccccc2)CC1,0.0072%
3,COc1cc(C(=O)NCc2ccc(OCCN(C)C)cc2)cc(OC)c1OC,-1.74%
4,CCOC(=O)c1ccc(N)cc1,4.88%
5,CC(C)(C)NC[C@H](O)COc1cccc2c1CCCC2=O,-0.268% and -1.87%
6,Cc1cc(-c2ccccc2)nnc1NCCN1CCOCC1,1.62%
7,CCCCNc1ccc(C(=O)OCCOCCOCCOCCOCCOCCOCCOCCOCCOC)cc1,-1.21%
8,CCc1cc(Cl)c(OC)c(C(=O)NC[C@@H]2CCCN2CC)c1O,-7.25%
9,CC[C@H](c1ccc(O)cc1)[C@@H](CC)c1ccc(O)cc1,-3.44%
10,CCCc1ncc(C[n+]2ccccc2C)c(N)n1,-1.66%
11,COc1cc(N)c(Cl)cc1C(=O)NC1CCN(Cc2ccccc2)CC1,0.953%
12,Nc1ccc(S(=O)(=O)Nc2cnc3ccccc3n2)cc1,-4.76%
13,CN1CCC(OC(c2ccccc2)c2ccccc2)CC1,-2.89%
14,CCc1oc2ccccc2c1C(=O)c1cc(Br)c(O)c(Br)c1,0.0966%
15,Cc1c(-c2ccccc2)oc2c(C(=O)OCCN3CCCCC3)cccc2c1=O,1.6%
16,N=C(N)N1CCc2ccccc2C1,-0.877%
17,CCOC(=O)Nc1ccc2c(c1)N(C(=O)CCN1CCOCC1)c1ccccc1S2,-4.54%
